From PubChem BioAssay (NCATS) come the findings set out here.

Results filed as inconclusive are left out. Active and inactive are the calls of the source. Calls follow the shape of the dose curve; as a rule, active = well fitted inhibition curve with a large enough effect; inconclusive = small, poorly fitted or top-dose-only effect; inactive = flat fitted curve, though single readings scatter.

What all share (assay): qHTS profiling for inhibitors of Plasmodium falciparum proliferation (AID 504749); also: nearly all actives have a fitted effect of over 60% in size
What all share (settings): P. falciparum in erythrocytes, SYBR Green DNA, 72 h; series mostly up to 28.7 µM
For orientation: qHTS replaces the single test concentration by a dilution series.

The subject of test [1] is CP291. In short, it runs like this:
(§1)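 Three-day growth assay of blood-stage parasites in erythrocytes (0.3% parasitemia, 2.5% hematocrit) at 37 C, 5% CO2, quantified by SYBR Green DNA staining after overnight detergent lysis.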

Test [2] deals with CP305. In outline: as §1
The subject of test [3] is CP315. In short, it runs like this:
as §1

For test [4], the system named is CP325. In short, it runs like this: as §1
For test [5], the system named is CP329. In short, it runs like this: as §1
The test system of test [6] is CP335. In short, it runs like this: as §1
For test [7], the system named is DFO2036. In outline:
as §1

In test [8] the test system is DIV14. In outline: as §1
In test [9] the test system is DIV17. In short, it runs like this:
as §1

The subject of test [10] is DIV30. In outline:
as §1

In test [11] the test system is Dd2. In short, it runs like this: as §1
The subject of test [12] is ECU. In short, it runs like this:
as §1

The test system of test [13] is FAB9. In short, it runs like this:
as §1

Test [14] has as its system GB4. In short, it runs like this:
as §1

Test [15] concerns HB3. In outline: as §1
For test [16], the system named is ICS. In outline:
as §1

In test [17] the test system is JCK. In short, it runs like this: as §1
The test system of test [18] is N140. In outline:
as §1

Test [19] relates to P93_24. In outline: as §1
The subject of test [20] is CP297. In short, it runs like this: as §1
Potency is read from the fitted curve at half-maximal effect.

As for `NC(CO)(CO)CO`, the Potency entry in [1], in test [2], in [3], in test [4], in test [5] and in [6] was “inactive” each time. Also, the Potency result in test [7], in test [8], in test [9], in [10], in [11] and in test [12] was “inactive” each time. Further, the Potency entry in test [13], in test [14], in test [15], in test [16], in test [17] and in [18] was “inactive” in each case. Further, the Potency entry in [19] was “inactive”.
As to `Cc1cc(N)c2cc(NC(=O)Nc3ccc4nc(C)cc(N)c4c3)ccc2n1`, the Potency in test [1] is 4.26 µM (active); in test [20] it was 4.78 µM (active); in [2], 3.79 µM (active); in test [3], 7.57 µM (active); in test [5], 1.69 µM (active); in [6] it was 7.57 µM (active). In addition, the Potency in test [7] was 5.62 µM (active); in [8] it was 13.5 µM (active); in test [9], 10.7 µM (active); in [10] it was 6.01 µM (active); in [11], 0.891 µM (active); in test [12] it was 10 µM (active). Also, the Potency in test [13] was 5.01 µM (active); in test [14], 7.57 µM (active); in [15], 4.47 µM (active); in test [16] it was 5.01 µM (active); in test [17], 11.2 µM (active); in test [18], 11.2 µM (active).
`CCCCCCCCCCCCCCNCCO`: the Potency result in test [1], in [3], in [4], in [5], in [6] and in test [10] was “inactive” each time. Also, the Potency result in [13] and in test [17] was “inactive” throughout. For the same compound, the Potency in [7] was 17.8 µM (active); in test [11], 10 µM (active); in test [15] it was 10 µM (active); in test [16], 6.31 µM (active); in [18] it was 14.1 µM (active).
On to `CCOc1ccc2nc3cc(N)ccc3c(N)c2c1`, for which the Potency in test [1] is 12 µM (active); in test [20], 15.1 µM (active); in test [2] it was 9.53 µM (active); in [3], 4.26 µM (active); in test [5], 15.1 µM (active); in [6], 6.01 µM (active). Besides, the Potency in test [7] was 5.62 µM (active); in [8], 7.57 µM (active); in test [9] it was 15.1 µM (active); in [11], 2.51 µM (active); in test [12] it was 8.91 µM (active); in test [13] it was 7.94 µM (active). Further, the Potency in [15] was 8.91 µM (active); in test [16], 4.47 µM (active); in test [17], 10 µM (active); in test [18] it was 10 µM (active); in [19], 3.55 µM (active).
For `CC(=O)N/N=C/c1ccc([N+](=O)[O-])o1`, the Potency result in test [1], in test [2], in [3], in test [4], in [5] and in test [6] was “inactive” in each case. The Potency entry in [8] and in test [10] was “inactive” in each case. Moreover, the figures for the Potency in test [11], in test [16] and in [18] were 12.6 µM (active), 5.62 µM (active) and 12.6 µM (active), respectively.
For `CCN(CC)CCOc1ccc(C(O)(Cc2ccc(Cl)cc2)c2ccc(C)cc2)cc1` (stereo unspecified), the Potency in test [1] is 13.5 µM (active); in [20] it was 16.9 µM (active); in [6] it was 12 µM (active); in test [8], 9.53 µM (active); in [9] it was 15.1 µM (active); in [11], 10 µM (active). Further, the Potency is 13.5 µM (active) in test [14], 8.91 µM (active) in test [16] and 8.91 µM (active) in [19]. Moreover, in test [13], the Potency result is “inactive”.
For the compound `CCN1CCN(c2cc3c(cc2F)c(=O)c(C(=O)O)cn3C2CC2)CC1`, the Potency entry in test [1], in [20], in test [3], in test [4], in [5] and in test [7] was “inactive” throughout. Moreover, the Potency result in [8], in [9], in test [10], in test [11], in [12] and in test [14] was “inactive” throughout. For the same compound, the Potency result in test [15], in test [17], in test [18] and in test [19] was “inactive” in each case.
For the compound `CCN1CCC[C@H]1CNC(=O)c1c(OC)ccc(Br)c1OC`, the Potency entry in test [1], in test [2], in test [3], in [4], in test [5] and in [6] was “inactive” in each case. Besides, the Potency result in test [7], in test [10], in test [12], in test [13], in test [15] and in test [16] was “inactive” in each case. Moreover, the Potency result in test [17], in test [18] and in test [19] was “inactive” each time. In addition, the Potency in test [11] is 12.6 µM (active).
Take `CC(=O)Oc1ccc(C(c2ccc(OC(C)=O)cc2)c2ccccn2)cc1`: the Potency entry in [20], in [2], in test [3], in [4], in test [5] and in [6] was “inactive” throughout. Moreover, the Potency result in [7], in [8], in [9], in test [10], in [11] and in test [12] was “inactive” each time. The Potency result in test [13], in test [14], in [15], in test [16], in test [18] and in [19] was “inactive” throughout.
On to `CCN(CC)CCOC(=O)C(c1ccccc1)C1CCCCC1` (stereo unspecified), for which the Potency entry in [20], in test [2], in test [3], in [4], in [6] and in [7] was “inactive” throughout. For the same compound, the Potency result in test [10], in test [13], in [15], in test [17] and in test [18] was “inactive” in each case. Moreover, the results for the Potency in test [8] and in test [11] were 5.36 µM (active) and 11.2 µM (active), respectively.
